Measured values from PubChem BioAssay (EPA / NIEHS).
Results filed as inconclusive are left out. Calls of active or inactive are those of the source. Rule for the calls: active = hit-call score of the fitted dose curve at least 0.9, where 1 is the maximum; inconclusive = response in the unintended direction; inactive = score below 0.9.

Test: ACEA_ER_80hr: ACEA Biosciences xCELLigence Real-Time Cell Analysis on Estrogen Receptor Agonism for Proliferation (AID 2282667)
Details: T47D proliferation, impedance (xCELLigence), 80 h
Experimental: ACEA_ER is a cell-based, single-readout assay that uses T47D, a human breast cell line, with measurements taken at 80 hours after chemical dosing in a 96-well plate, although TO2 (mc0.srcf) used a 384-well plate. Differences in plate size can be ignored given data normalization.ACEA_ER_80hr is one of two assay component(s) measured or calculated from the ACEA_ER assay. It is designed to make measurements of real-time cell-growth kinetics, a form of growth reporter, as detected with electrical impedance signals by Real-Time Cell Electrode Sensor (RT-CES) technology.Data from the assay component ACEA_ER_80hr was analyzed into 1 assay endpoint. This assay endpoint, ACEA_ER_80hr_Positive, was analyzed in the positive analysis fitting direction relative to DMSO as the negative control and baseline of activity. Using a type of growth reporter, measures of the cells for gain-of-signal activity can be used to understand the signaling at the pathway-level as they relate to the gene ESR1. Furthermore, this assay endpoint can be referred to as a primary readout, because this assay has produced multiple assay endpoints where this one serves a signaling function. To generalize the intended target to other relatable targets, this assay endpoint is annotated to the nuclear receptor intended target family, where the subfamily is steroidal.
The xCELLigence system Multi-E-Plate stations were used to measure the time-dependent response to chemicals. Each compound was tested in an eight-point, 1:4 serial dilution series starting at a maximum final concentration of 100 uM. A maximum starting concentration of 0.5% DMSO was present in the 100 uM chemical samples and was diluted along with the test article dilution series. The screen was performed in biological duplicate using two separate, 96-well, E-Plates 96 for each dilution series (n = 2). Positive controls (MG132 and E2) and a negative control (assay media) were tested in quadruplicate on each testing plate. […] Reference compounds were tested with 8 concentrations with 1:5 serial dilutions. All screening was carried out by ACEA Biosciences, Inc. (San Diego, CA). T-47D cells purchased from ATCC were maintained in RPMI1640 media supplemented with 10% characterized fetal bovine serum (FBS). […] Cells were then detached and seeded in E-Plates 96 in assay medium. After overnight monitoring of growth once every hour, compounds were added to […] cells and remained in the medium until the end of the experiment. Cellular responses were then recorded once every 5 min for the first 5 h, and once every hour for an additional 100 h.

| SMILES | outcome | AC50 |
| --- | --- | --- |
| FC(F)(F)C(F)(F)C(F)(F)C(F)(F)C(F)(F)C(F)(F)C(F)(F)C(F)(F)F | inactive | – |
| O=S(=O)(OCC(F)F)C(F)(F)F | inactive | – |
| FC(F)(F)C(F)(F)C(F)(F)C(F)(F)C(F)(F)C(F)(F)C(F)(F)Br | inactive | – |
| CCCCCCCOC(=O)c1ccccc1C(=O)OCCCCCCC | inactive | – |
| O=S(=O)(OCCOC(F)(F)F)C(F)(F)F | inactive | – |
| c1ccc(B(c2ccccc2)c2ccccc2)cc1 | – | 7.09 µM (active) |
| C=C(C)C(=O)OCC(F)(F)C(F)(F)C(F)(F)C(F)(F)C(F)(F)C(F)(F)C(F)(F)F | inactive | – |
| O=C(O)C(F)(OC(F)(F)C(F)(OC(F)(F)C(F)(F)C(F)(F)F)C(F)(F)F)C(F)(F)F (stereo not given) | inactive | – |
| C=C(C)C(=O)OCC(F)(F)C(F)(F)C(F)(F)F | inactive | – |
| C#C[C@]1(O)CC[C@H]2[C@@H]3CCc4cc(OC)ccc4[C@H]3CC[C@@]21C | – | 0.0054 µM (active) |
| OCC(F)(F)C(F)(F)C(F)(F)F | inactive | – |
| O=P(O)(O)OCCC(F)(F)C(F)(F)C(F)(F)C(F)(F)C(F)(F)C(F)(F)F | inactive | – |
| CCC(=O)OCCc1ccccc1 | inactive | – |
| O=C(Cl)C(F)(F)C(F)(F)C(F)(F)C(F)(F)C(F)(F)C(F)(F)C(F)(F)C(F)(F)F | inactive | – |
| Cc1cccc(N(C)C)c1 | inactive | – |
| CC/C=C\CCOC(C)=O | inactive | – |
| C=CC(F)(F)C(F)(F)C(F)(F)C(F)(F)C(F)(F)C(F)(F)C(F)(F)C(F)(F)C=C | inactive | – |
| FC(F)(F)C(F)(F)C(F)(F)C(F)(F)C(F)(F)C(F)(F)C(F)(F)C(F)(F)CCS | inactive | – |
| O=C(O)C(F)(F)C(F)(F)OC(F)(F)F | inactive | – |
| CCO[Si](CCC(F)(F)C(F)(F)C(F)(F)C(F)(F)C(F)(F)C(F)(F)F)(OCC)OCC | inactive | – |

| SMILES | outcome | AC50 |
| --- | --- | --- |
| O=C(OCCOCCOCCOC(=O)c1ccccc1)c1ccccc1 | – | 10.8 µM (active) |
| CNC(=S)NC | inactive | – |
| C(=C(c1ccccc1)c1ccccc1)c1ccccc1 | – | 0.647 µM (active) |
| O=C(O)C(F)(F)C(F)(F)C(F)(F)C(F)(F)F | inactive | – |
| CCCCOCCOCCOC(=O)CCCCC(=O)OCCOCCOCCCC | inactive | – |
| FC(F)(F)C(F)(F)C(F)(F)N(C(F)(F)C(F)(F)C(F)(F)F)C(F)(F)C(F)(F)C(F)(F)F | inactive | – |
| O=C(O)C(F)(F)C(F)(F)C(F)(F)C(F)(F)C(F)(F)C(F)(F)C(F)(F)C(F)(F)C(F)(F)C(F)(F)C(F)(F)C(F)(F)F | inactive | – |
| FC(F)(F)C(F)(F)C(F)(F)C(F)(F)C(F)(F)C(F)(F)CCS | inactive | – |
| FC(F)(F)C(F)(F)C(F)(F)CI | inactive | – |
| FC(F)(F)C(F)(F)C(F)(F)C(F)(F)C(F)(F)C(F)(F)CC1CO1 (stereo not given) | inactive | – |
| O=S(=O)(O)C(F)(F)C(F)(F)C(F)(F)C(F)(F)C(F)(F)C(F)(F)C(F)(F)F | inactive | – |
| FC1CC(F)(F)C(F)(F)C1(F)F (stereo not given) | inactive | – |
| Nc1cc(Cl)c(N)c(Cl)c1 | – | 13.5 µM (active) |
| FC(F)(F)C(F)(F)C(F)(F)C(F)(F)C(F)(F)CCI | inactive | – |
| NC(=O)C(F)(F)C(F)(F)C(F)(F)C(F)(F)F | inactive | – |
| OCCCC(F)(F)C(F)(F)C(F)(F)C(F)(F)C(F)(F)C(F)(F)C(F)(F)F | inactive | – |
| Cc1ccc(S(=O)(=O)OCC(F)(F)C(F)(F)C(F)(F)C(F)(F)C(F)(F)C(F)F)cc1 | inactive | – |
| Cc1ccc(S(=O)(=O)NCl)cc1 | inactive | – |
| C=CC(=O)OCC(F)(F)C(F)(F)C(F)(F)C(F)(F)C(F)(F)C(F)(F)C(F)(F)F | inactive | – |
| FC(F)(F)C(F)(F)CNCC(F)(F)C(F)(F)F | inactive | – |
